Compound activity (PubChem BioAssay)
T cruzi growth-1: blocks T. cruzi growth in NIH3T3 culture; AID 624255; inhibition, % at 8.34 µM; T. cruzi beta-gal in NIH3T3, GalScreen luminescence, 90 h; 5.9% of 77,000 active;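 active = mean inhibition above about 93%, with at least 55% of replicates each passing it, limit read from the data, passing the limit was not always enough; inconclusive = only one of those two conditions holds; inactive = neither condition holds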
Pf Dd2 growth: inhibitors of Plasmodium falciparum Dd2 growth | P. falciparum Dd2 growth, SYBR Green, 72 h; hits give low values | activity change, % at 10 µM | 2.3% of 94,000 active; in the data active = activity change below about -80%; inconclusive = no clear call, values can overlap the other calls
C diff growth: C. difficile growth inhibition; Clostridium difficile clinical isolate growth, OD600, 24 h; hits give low values; growth activity, negative = inhibition, % at 16 µg/mL (by protocol); 0.25% of 86,000 active; AID 1259249;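 active = mean growth activity at or below -80% and every replicate also at or below -80%; inconclusive = mean at or below -80% but some replicate above -80%; inactive = mean growth activity above -80%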;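 note: 0% = DMSO wells and -100% = levofloxacin 16 µg/mL wells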
T cruzi growth-2: inhibitors of T. cruzi proliferation | 72% of 5,600 active | inhibition, % at 8.35 µM | T. cruzi beta-gal in NIH3T3, GalScreen luminescence, 90 h | AID 651739 | shares compounds with T cruzi growth-1;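 active = mean replicate inhibition above about 95% and at least 55% of replicates individually reaching it, limit read from the data; inconclusive = only one of the two criteria is met; inactive = neither criterion is met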
T cruzi growth-3: inhibitors of T. cruzi proliferation; T. cruzi beta-gal in NIH3T3, GalScreen luminescence, 90 h; 21% of 5,600 active; inhibition, % at 2.09 µM; shares compounds with T cruzi growth-1;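 active = mean inhibition above about 95%, with at least 55% of replicates also reaching it, limit read from the data; inconclusive = meets just one of the two conditions; inactive = meets neither condition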;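 note: plate controls were neutral control median for no effect and positive control median for full effect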
NIH3T3 tox: NIH/3T3 (mouse) viability loss; shares compounds with T cruzi growth-1; NIH/3T3 viability, CellTiter-Glo ATP luminescence, 90 h; cytotoxicity (signal decrease), % at 8.35 µM; 14% of 5,600 active; AID 651742;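 active = mean signal decrease across replicates above about 35% based on untreated-well scatter, with enough replicates individually passing, limit read from the data; inconclusive = no rule stated though some were filed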;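 note: 0% = median of neutral control wells and 100% = median of positive control wells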
NIH3T3 tox 2: NIH/3T3 (mouse) viability loss. AID 651744. 56% of 5,600 active. inhibition, % at 24.9 µM. NIH/3T3 viability, CellTiter-Glo ATP luminescence, 90 h. shares compounds with T cruzi growth-1;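 active = mean loss of cell viability signal at or above a set limit, and enough replicates individually reaching it; inconclusive = meets only the mean limit or only the replicate share; inactive = meets neither condition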;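 note: 0% = median of neutral control wells and 100% = median of positive control wells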
* marks the source's active call; other numbers are inactive results; ? = inconclusive; . = not tested or not shown. Only some compounds are listed: those with a hit (about 6.7% of all), similar ones and a draw of the others.

SMILES | T cruzi growth-1 | Pf Dd2 growth | C diff growth | T cruzi growth-2 | T cruzi growth-3 | NIH3T3 tox | NIH3T3 tox 2
COc1ccccc1C(=O)Nc1ccc2c(c1)C(=O)N(C)[C@H]1CC[C@@H](CC(=O)NCCc3ccncc3)O[C@@H]1CO2 | -23 | . | -6 | . | . | . | .
CNC[C@@H]1Oc2ccc(NC(=O)Nc3ccc(F)cc3)cc2CC(=O)N([C@H](C)CO)C[C@@H]1C | . | -7 | 0 | . | . | . | .
OC[C@H]1[C@@H](c2ccc(C#Cc3ccccc3)cc2)[C@H]2CN(Cc3cncnc3)CCCCN21 | 46 | 3 | -5 | . | . | . | .
CC(C)NC(=O)N(C)C[C@H]1OCCCC[C@@H](C)Oc2ccc(N(C)C)cc2C(=O)N([C@@H](C)CO)C[C@@H]1C | 40 | -5 | 10 | . | . | . | .
CN(C)CC(=O)N1[C@@H](C#N)[C@H](c2ccc(C#CC3CCCCC3)cc2)[C@@H]1CO | 102* | -32 | 0 | 98* | 38 | 20 | 104*
CN(C)CC#Cc1ccc([C@@H]2[C@@H](CO)N3CCCCN(C(=O)Nc4ccccc4F)C[C@@H]23)cc1 | 34 | -42 | 5 | . | . | . | .
CN(C)CC(=O)N1[C@H](CO)[C@H](c2ccc(C#CC3CCCC3)cc2)[C@@H]1C#N | 96* | -41 | 6 | 101* | 107* | 12 | 9
COc1ccc(CN(C)C[C@H]2OCCCC[C@@H](C)Oc3ccc(NS(=O)(=O)c4ccc(OC)cc4)cc3C(=O)N([C@@H](C)CO)C[C@@H]2C)cc1 | 50 | -59 | -3 | . | . | . | .
C[C@H]1CN([C@@H](C)CO)C(=O)c2cc(N(C)C)ccc2O[C@@H]1CN(C)Cc1ccc(C(=O)Nc2ccccc2N)cc1 | 41 | -70 | -4 | . | . | . | .
CN1C(=O)c2cc(NC(=O)c3ccc(F)c(F)c3)ccc2OC[C@H]2O[C@H](CC(=O)N[C@@H]3CCN(Cc4ccccc4)C3)CC[C@H]21 | 91 | . | 8 | . | . | . | .
Cc1ccc(S(=O)(=O)N(C)C[C@@H]2OCCCC[C@H](C)Oc3ccc(NS(=O)(=O)c4cccs4)cc3C(=O)N([C@@H](C)CO)C[C@H]2C)cc1 | 106* | -55 | . | ? | 8 | 3 | 24
CN1C(=O)c2cc(NC(=O)c3ccc(Cl)cc3)ccc2OC[C@@H]2O[C@@H](CC(=O)NCc3cccc(F)c3)CC[C@@H]21 | 103* | 1 | 4 | 103* | 34 | 32 | 61*
COc1ccc(NC(=O)Nc2ccc3c(c2)C(=O)N([C@@H](C)CO)C[C@@H](C)[C@H](CN(C)S(=O)(=O)c2ccc(Cl)cc2)OCCCC[C@@H](C)O3)cc1 | 113* | -64 | 1 | 107* | 107* | -18 | 15
C[C@@H]1CN([C@@H](C)CO)C(=O)c2cc(N(C)C)ccc2O[C@@H]1CN(C)Cc1ccc(C(=O)Nc2ccccc2N)cc1 | 104* | -67 | 1 | -9 | -8 | 5 | -11
CC(C)CC#Cc1ccc2c(c1)O[C@@H](CN(C)C(=O)c1cccc(F)c1)[C@H](C)CN([C@H](C)CO)S2(=O)=O | 110* | -61 | 6 | 105* | 91 | 31 | 105*
C[C@@H]1CN([C@H](C)CO)C(=O)c2cc(-c3ccc(F)cc3)cnc2O[C@H]1CN(C)C(=O)c1ccccc1F | -129 | -15 | -16 | . | . | . | .
COc1ccc(S(=O)(=O)N(C)C[C@@H]2OCCCC[C@H](C)Oc3ccc(NC(=O)Nc4ccc(F)cc4)cc3C(=O)N([C@@H](C)CO)C[C@H]2C)cc1 | 64 | -67 | 4 | . | . | . | .
O=C(c1cccc(F)c1)N1C[C@H]2[C@@H](c3ccccc31)[C@@H](CO)N2C(=O)c1ccccn1 | 25 | -30 | -5 | . | . | . | .
C[C@@H]1CCCCO[C@H](CN(C)S(=O)(=O)c2cccs2)[C@H](C)CN([C@H](C)CO)C(=O)c2cc(NC(=O)NC3CCCCC3)ccc2O1 | 81 | -78 | 0 | . | . | . | .
CCCNC(=O)C[C@@H]1C[C@@H]2c3cc(NC(=O)C4CCOCC4)ccc3O[C@@H]2[C@@H](CO)O1 | . | 15 | 0 | . | . | . | .
